Over roughly 33,000 sequences, “normalized occupancy” has its median near 0.075; the highest 2% begin near 0.095. This excerpt belongs to a sample that is enriched for the highest values.
Target: MaxL homodimer (Homo sapiens, UniProt P61244 1-160)
Experiment: universal protein-binding microarray (PBM); PBS-based mixture, 10 nM His-tagged protein dimer, 2% milk, 200 ng/uL BSA, 50 ng/uL salmon testes DNA, 0.02% TX-100; detection with Alexa 488 anti-His antibody;; high values mean tight binding
Conditions: protein: recombinant; tags: C-terminal His-tag (pET21a); chain copies: 2; dsDNA, one strand shown
How it was run: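 His-tagged protein dimer at 10 nM was incubated on Agilent 4 x 44 K arrays with the 'all 10-mer' universal design. Bound protein was tagged with 10 ng/μL fluorophore-conjugated anti-His antibody, and arrays were scanned on a GenePix 4400A. Binding occupancy for each 8-mer is its fluorescence intensity normalised to the highest-ranked 8-mer's intensity.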

Sequence of MaxL homodimer (P61244 whole entry): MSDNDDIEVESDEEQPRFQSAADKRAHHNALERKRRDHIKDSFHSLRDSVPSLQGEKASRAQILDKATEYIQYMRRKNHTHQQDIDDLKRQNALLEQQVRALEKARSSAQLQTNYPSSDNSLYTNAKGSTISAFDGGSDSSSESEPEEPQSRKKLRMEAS

| Sequence | binding signal [normalized occupancy] |
| --- | --- |
| ACACCTGA | 0.0871 |
| CATGCACA | 0.0961 |
| GACCATAC | 0.0805 |
| CACACGCC | 0.0955 |
| CACGTTCA | 0.0904 |
| AGCGCATA | 0.0757 |
| AATTTGGG | 0.0765 |
| CTCGCACC | 0.0733 |
| ACCATGTA | 0.0876 |
| CAATGTGC | 0.0924 |
| ATAGAATC | 0.0826 |
| ACACATAC | 0.0823 |
| CCGTTTGA | 0.0729 |
| CATGAGGC | 0.109 |
| TCACGCCA | 0.0851 |
| CGTTGCCA | 0.0801 |
| CTAGCTCA | 0.0759 |
| ATATGGGA | 0.0957 |
| TGTGCACA | 0.0902 |
| GCGTGGAC | 0.0976 |
| CACGTTAG | 0.105 |
| CCGTGAGA | 0.0755 |
| CAGCATAC | 0.0829 |
| AACGTTGA | 0.0764 |
| TACCTTAA | 0.072 |
| ATGCCCCA | 0.0786 |

| Sequence | binding signal [normalized occupancy] |
| --- | --- |
| AAATGCGG | 0.0791 |
| ATTCTACC | 0.0801 |
| ATGGACTA | 0.0826 |
| GTCCTCAC | 0.0765 |
| AGTTGGTC | 0.0747 |
| CTCCACGC | 0.101 |
| GGAGAACA | 0.0748 |
| AGCGTGCG | 0.109 |
| AGATGCCC | 0.0786 |
| AGGTGTAC | 0.0803 |
| AACGTGAT | 0.11 |
| ACTTCGGG | 0.0726 |
| ATCACGCA | 0.0877 |
| CAAGAAAC | 0.0724 |
| CCGCGTGC | 0.145 |
| ACGTCTTG | 0.0724 |
| AGTGTGCA | 0.0821 |
| ACAGCATC | 0.0767 |
| CCCGGTAG | 0.0721 |
| TAGCATGA | 0.0921 |
| CATTCGCA | 0.078 |
| AAGGTGTA | 0.0773 |
| CGTGCACG | 0.123 |
| CCGCGTAC | 0.0726 |
| ATGCACGG | 0.0875 |
| CGTTACAC | 0.0819 |

| Sequence | binding signal [normalized occupancy] |
| --- | --- |
| ACGCCTGG | 0.0735 |
| ACGTGTTA | 0.109 |
| CATGGTAA | 0.0939 |
| ACAGCATG | 0.127 |
| AGTAACTC | 0.0742 |
| CCCACGTC | 0.0804 |
| CCGTGTGC | 0.0858 |
| ACGAACAG | 0.0753 |
| AGAGATTC | 0.0757 |
| CATGGGGA | 0.1 |
| GGACGCGA | 0.0754 |
| GAGTGAGA | 0.0795 |
| AGCACGCC | 0.0846 |
| CGCGCGTA | 0.0797 |
| GTTACGTA | 0.0751 |
| AACGAGGA | 0.088 |
| AACGTGCA | 0.109 |
| GTACAAGA | 0.0806 |
| CCGACTTA | 0.0735 |
| CCATGTAA | 0.0855 |
| AAACACGT | 0.106 |
| GTTTCTTA | 0.0733 |
| GCAAGGTA | 0.0757 |
| ATCATGGG | 0.0858 |
| ATTCCACG | 0.0964 |
| GTCGTGTA | 0.0822 |

| Sequence | binding signal [normalized occupancy] |
| --- | --- |
| GCACCTTA | 0.0768 |
| ATGCGTTC | 0.0856 |
| AACATACC | 0.086 |
| CCTGGCTC | 0.0726 |
| ATTCCACA | 0.0794 |
| ATATGCCG | 0.0773 |
| CCACATGG | 0.227 |
| ACTCATGA | 0.0903 |
| GAGAAGGA | 0.0733 |
| AGCTGACA | 0.0754 |
| CAAGTGTG | 0.086 |
| ATCGCATC | 0.0742 |
| ACATGCTC | 0.106 |
| ACGATTTC | 0.0741 |
| TAACATGA | 0.0906 |
| GTCATGCA | 0.0869 |
| GATCACCC | 0.0786 |
| AGGGGTGA | 0.082 |
| AAAATGAC | 0.0766 |
| CCATATAG | 0.087 |
| CAGGTGAC | 0.0878 |
| AGCCATGA | 0.0819 |
| CCCGCGGG | 0.0758 |
| AGCCACGA | 0.0883 |
| CTCTCAGC | 0.0719 |
| AACCCCCC | 0.0825 |

| Sequence | binding signal [normalized occupancy] |
| --- | --- |
| ACGCTGTA | 0.0841 |
| AGGTGGTC | 0.0855 |
| ACGCGCCC | 0.0753 |
| ACGGGGAC | 0.0795 |
| AGTGTGTA | 0.0806 |
| CCGCGAGG | 0.0805 |
| CGTACACA | 0.0813 |
| CCATGTAC | 0.086 |
| CAGTACTA | 0.0775 |
| AGGCGTGA | 0.0829 |
| ATGTGAAT | 0.0967 |
| ATGATAAA | 0.0793 |
| ACTGCCCC | 0.0751 |
| AAGCATGG | 0.11 |
| AGAGGCGA | 0.0756 |
| GTCACTAA | 0.0757 |
| CTAATATA | 0.0824 |
| CACTTTTA | 0.0728 |
| AGATGGAA | 0.0827 |
| AAAACGTT | 0.0743 |
| ATTGCGCG | 0.0747 |
| GAACATGC | 0.089 |
| CATGTTCG | 0.0882 |
| AACCTAAC | 0.0728 |
| ACATGTGC | 0.197 |
| CTCGCCTC | 0.0748 |

| Sequence | binding signal [normalized occupancy] |
| --- | --- |
| CCACATGC | 0.163 |
| AGAGCCGA | 0.0723 |
| GTATGCGA | 0.0727 |
| GGTAACGA | 0.0778 |
| AAGCACGA | 0.0867 |
| CATAATTA | 0.0816 |
| AACATGCA | 0.0927 |
| AGGTGGGG | 0.0822 |
| CTGGTTAC | 0.0749 |
| AGAGCGTA | 0.0758 |
| CTCATGGA | 0.0927 |
| ATCATGCC | 0.0958 |
| ACTAACAT | 0.0807 |
| GGATTTGA | 0.0761 |
| ATGTGATA | 0.0999 |
| AGTGTTAA | 0.0742 |
| CCCGTGCC | 0.0787 |
| ATGCGTGC | 0.0969 |
| ATCCACGC | 0.109 |
| CATGTCGG | 0.088 |
| GGGTTCTA | 0.0754 |
| AAGCATGT | 0.0997 |
| GGTACGAC | 0.0721 |
| ATACGCAC | 0.0799 |
| GGAGAGAC | 0.0742 |
| ATGGCATC | 0.0919 |

| Sequence | binding signal [normalized occupancy] |
| --- | --- |
| ACACACGA | 0.0911 |
| GATATTCC | 0.0765 |
| CAGGCCTG | 0.0765 |
| CGCTTATA | 0.0805 |
| ATGCACGC | 0.111 |
| AACCATGA | 0.0836 |
| AACACGAT | 0.0845 |
| CGCGTGAG | 0.109 |
| ACGTGACA | 0.108 |
| ACCTAAGT | 0.0745 |
| AAGCGTGC | 0.104 |
| ATCTTTAC | 0.0755 |
| TCACATAA | 0.0812 |
| ACGTACAG | 0.0776 |
| GCTCGTGA | 0.0843 |
| GTGTGCTA | 0.0884 |
| AATCATGT | 0.0985 |
| CTTAGGCA | 0.0777 |
| ACCACGTG | 0.773 |
| CCATGTTC | 0.0828 |

From article PMC4242493, “Sequence specificity incompletely defines the genome-wide occupancy of Myc”
